Paper PMC4336329 (PLoS ONE, 2015)
Hit rate of the full screen: of about 310,000 compounds, about 14,000 (4.5%) showed an effect of 50% or more. Effects have a minus sign here. What follows is part of a selection rich in strong results, with near analogues and random picks from the rest.

Target: human ether-à-go-go-related gene (hERG) potassium channel (human, UniProt Q12809)
Assay: primary screen, population patch clamp on CHO cells stably expressing hERG; higher = less effect of the substance
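Further: peak tail current of the secondary pulse compared with the same well before compound.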

Sequence of human ether-à-go-go-related gene (hERG) potassium channel (Q12809 whole entry, looked up): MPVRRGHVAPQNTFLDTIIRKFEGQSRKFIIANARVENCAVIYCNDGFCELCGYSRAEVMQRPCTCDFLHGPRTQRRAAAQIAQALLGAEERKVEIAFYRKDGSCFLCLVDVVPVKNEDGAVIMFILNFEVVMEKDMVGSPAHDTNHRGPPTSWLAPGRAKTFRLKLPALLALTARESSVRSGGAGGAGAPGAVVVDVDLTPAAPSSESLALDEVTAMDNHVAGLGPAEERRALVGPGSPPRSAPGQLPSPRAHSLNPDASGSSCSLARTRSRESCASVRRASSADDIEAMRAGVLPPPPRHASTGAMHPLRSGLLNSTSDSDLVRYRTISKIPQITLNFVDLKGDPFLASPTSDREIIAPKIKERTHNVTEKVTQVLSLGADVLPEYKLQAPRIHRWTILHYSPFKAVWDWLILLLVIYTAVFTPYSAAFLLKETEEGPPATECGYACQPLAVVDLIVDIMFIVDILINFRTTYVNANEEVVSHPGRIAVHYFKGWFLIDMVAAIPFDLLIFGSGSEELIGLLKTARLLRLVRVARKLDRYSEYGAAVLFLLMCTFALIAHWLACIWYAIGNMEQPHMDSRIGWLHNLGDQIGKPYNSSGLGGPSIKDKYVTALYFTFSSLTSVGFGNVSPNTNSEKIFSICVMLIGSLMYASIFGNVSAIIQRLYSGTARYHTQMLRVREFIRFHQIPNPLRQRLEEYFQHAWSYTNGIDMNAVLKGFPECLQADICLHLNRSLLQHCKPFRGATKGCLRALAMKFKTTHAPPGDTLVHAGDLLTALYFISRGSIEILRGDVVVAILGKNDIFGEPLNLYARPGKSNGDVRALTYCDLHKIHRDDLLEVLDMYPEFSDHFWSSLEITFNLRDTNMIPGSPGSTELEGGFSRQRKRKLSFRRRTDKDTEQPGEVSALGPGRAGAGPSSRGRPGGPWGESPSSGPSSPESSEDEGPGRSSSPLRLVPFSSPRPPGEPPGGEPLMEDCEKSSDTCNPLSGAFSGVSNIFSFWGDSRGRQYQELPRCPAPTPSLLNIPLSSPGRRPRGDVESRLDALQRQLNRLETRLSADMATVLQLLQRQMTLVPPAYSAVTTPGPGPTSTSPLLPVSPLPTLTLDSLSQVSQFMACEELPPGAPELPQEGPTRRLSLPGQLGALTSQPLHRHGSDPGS

SMILES	hERG current change (%, negative = inhibition) at 10uM [%]
CC(NC(=O)NCCCC(=O)O)(C(F)(F)F)C(F)(F)F	11.3
COc1ccc(OCCC(=O)OCC(=O)NC(=O)NC2CCCCC2)cc1	13.2
CC(=O)N1CCC2(CC1)C(C#N)=C(N)OC1=C2C(=O)CC(C)(C)C1	8.09
O=C(c1ccc(N2CCN(C3CC(=O)N(Cc4cccs4)C3=O)CC2)cc1)c1cccnc1 (centres unmarked)	-73.5
N#Cc1cccc(Nc2c3c(nc4ccccc24)CCCC3)c1	-74.8
CCOC(=O)C1=C(C)NC(=O)/C1=C\N(C)C	19
CN1CCN(/N=C/c2c(O)n(CCC3=CCCCC3)c(=S)[nH]c2=O)CC1	-64.9
CCC(NC(=O)c1ccccc1NC(=O)c1ccco1)C(=O)NNC(=O)c1ccc(OC)cc1 (centres unmarked)	10.3
CN(C)S(=O)(=O)c1cccc(COC(=O)CCNC(=O)c2ccc([N+](=O)[O-])cc2)c1	-55.2
COc1ccc(/C=C2/C(=O)OCc3cc(OC)c(OC)cc32)c(OC)c1	-27.8
c1ccc(Cn2c(CNc3nc4ccccc4n3CCN3CCCCC3)nc3ccccc32)cc1	-68.5
Cc1nc2cc(C(F)(F)F)ccc2n1C1CCN(Cc2nnnn2Cc2cccs2)CC1	-36.6
Cc1nc(C(=O)NC2CCOCC2)sc1C1(C)CC(c2ccccc2)=NO1 (centres unmarked)	-19.8
CN(CC(=O)Nc1ccccc1Cl)C(=O)COC(=O)Cc1ccc(F)cc1	1.33
CCCCCCNc1cc(C)oc(=O)c1C(C)=O	-34.2
O=C(NC1CCOCC1)C1CCC(=O)N(Cc2cccc(C(F)(F)F)c2)C1 (centres unmarked)	13.7
CC(C)Cc1nnc(NC(=O)c2cc([N+](=O)[O-])ccc2N2CCOCC2)s1	-51.4
CCN(CC)c1ccc(CNc2nc3ccccc3n2CCN2CCOCC2)cc1	-79.5
CCn1c(CCNC(=O)c2ccc(Cl)c(Cl)c2)nnc1SCCOc1ccc(OC)cc1	-8.77

SMILES	hERG current change (%, negative = inhibition) at 10uM [%]
Cc1ccc2c(CN3CCCCC3)cc(=O)oc2c1C	-1.49
O=c1[nH]cc([N+](=O)[O-])cc1Br	2.05
O=C(Cc1csc(-c2ccccc2)n1)NCc1ccco1	-1.66
CCc1c(C)nc2ncnn2c1N1CCC(C(=O)NCc2ccc3c(c2)OCO3)CC1	-68.7
COc1ccc(/C=C/C(=O)Nc2ccccc2C(F)(F)F)cc1OC	-4.62
COc1ccc(CCn2c(=N)c(C(=O)NCC3CCCO3)cc3c(=O)n4cccc(C)c4nc32)cc1OC (centres unmarked)	-80.9
CC1CCN(CC(O)COc2ccc(OCC(O)CN3CCC(C)CC3)cc2)CC1 (centres unmarked)	3.84
COc1ccc(OCC(O)CN2CC(C)OC(C)C2)cc1.Cl (centres unmarked)	17.5
O=C1N=C(N2CCCC2)S/C1=C\c1ccccc1	15.2
CCN(C(=O)CN1C(=O)c2ccc([N+](=O)[O-])cc2C1=O)C1CCS(=O)(=O)C1 (centres unmarked)	13.8
Cc1nn(CCC(=O)O)c(C)c1C	5.72
COc1ccc(/C=N/NC(=S)NCC2CCCO2)cc1 (centres unmarked)	6.97
COc1ccc(CN2C(=O)c3cccnc3C2=O)cc1S(=O)(=O)NC1CCCCC1C (centres unmarked)	10.8
O=c1[nH]c(CN2CCN(C/C=C/c3ccccc3)CC2)nc2ccccc12	-65.2
Cn1cc(CNCc2ccccc2OCC(O)CN2CCc3ccccc3C2)cn1 (centres unmarked)	-0.11
Cc1ccc(NC(=O)Nn2cnnc2)c(C)c1	1.62
CCOC(=O)C1CCN(c2ccc([N+](=O)[O-])c(C(C)=O)c2)CC1	-11.8
Cc1cc(C)cc(N=C2NC(=O)CS2)c1	0.159
CN(C)C(=O)N1CCC(C(=O)NCc2ccc3c(c2)OCO3)CC1	5.54

SMILES	hERG current change (%, negative = inhibition) at 10uM [%]
Cl.OCCNc1nc(N2CCN(Cc3ccccc3)CC2)nc2ccccc12	-68.3
CC1(C)NC(=O)N(CCCC(=O)Nc2ccc(C(F)(F)F)cc2)C1=O	-16.9
C=CCn1c(SCC(=O)Nc2ccc(C(=O)OC(C)C)cc2)nnc1-c1cccs1	5.07
O=C(O)c1ccccc1C(=O)Nc1ccc(Br)c(C(F)(F)F)c1	-70.6
COc1cccc(N2CCc3c(C)nc4ccc(Cl)cc4c32)c1	-72.9
CC(C)CCn1c(CN(C)Cc2ccccc2)nc2c1c(=O)n(C)c(=O)n2C	-43.9
CC(C)C(OC(=O)CN1C(=O)COc2ccccc21)C(=O)NC1CCCCC1 (centres unmarked)	-9.89
CCCc1cc(=O)n2[nH]c(CCc3ccccc3)nc2n1	14.1
Cc1ccc(C(=O)n2nc(-c3ccccc3)nc2NCc2ccco2)cc1	16
CC(C)N1CCN(Cc2cc3c(cc2Cl)OCO3)CC1CCO (centres unmarked)	-2.34
O=C(NCC1CCN(Cc2ccc(F)cc2)CC1)C1CCCN(c2ncnc3c2nc2n3CCCCC2)C1 (centres unmarked)	-39.6
O=C(Nc1ccc(Cl)cc1)C1CCCN(c2ncnc3c2nc2n3CCCCC2)C1 (centres unmarked)	-50.1
CCOC(=O)CC(=O)c1cc(OC)c(OC)c(OC)c1	-3.44
COc1ccc(Cl)c2sc(N(CCN(C)C)C(=O)c3ccc4c(c3)OCCO4)nc12.Cl	-29.2
CC(=O)Nc1cccc(NC(=O)CSc2nnc(NC(=O)c3ccco3)s2)c1	4.45
CCOc1ccc(C(=O)NCCNC(=O)c2ccc(OCC)cc2)cc1	9.15
COc1ccc(CN2CCN(c3ccccn3)CC2)c(OC)c1	-75.9
Cc1ccc(C)c(OCc2cc(C(=O)N3CCOCC3)no2)c1	-3.82
